# Only some compounds are listed: those with a hit (about 2.6% of all), similar ones and a draw of the others.
# Fam108B inh: blocks mouse Fam108B hydrolase in RBBP9 counter-screen | recombinant Fam108B, FP-Rh probe fluorescence polarization | inhibition, % at 9.51 µM | actives 0.33% (n = 300,000);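 active = inhibition above the screen mean inhibition plus 3 SD, computed separately per campaign, cut at about 18% in these data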;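 also: inhibitors lower polarization as less probe binds the enzyme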
# SIAE primary: blocks human sialic acid acetylesterase. Q9HAT2. SIAE FP-Rh probe binding, fluorescence polarization. inhibition, % at 9.66 µM. actives 0.69% (n = 370,000). AID 1053197;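 active = inhibition above a cutoff: mean of compounds within the control limits plus 3 SD of those, cut at about 17% in these data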;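 also: 0% = plate median of compound wells and 100% = probe without SIAE protein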
# Target sequence (Q9HAT2 whole entry, looked up): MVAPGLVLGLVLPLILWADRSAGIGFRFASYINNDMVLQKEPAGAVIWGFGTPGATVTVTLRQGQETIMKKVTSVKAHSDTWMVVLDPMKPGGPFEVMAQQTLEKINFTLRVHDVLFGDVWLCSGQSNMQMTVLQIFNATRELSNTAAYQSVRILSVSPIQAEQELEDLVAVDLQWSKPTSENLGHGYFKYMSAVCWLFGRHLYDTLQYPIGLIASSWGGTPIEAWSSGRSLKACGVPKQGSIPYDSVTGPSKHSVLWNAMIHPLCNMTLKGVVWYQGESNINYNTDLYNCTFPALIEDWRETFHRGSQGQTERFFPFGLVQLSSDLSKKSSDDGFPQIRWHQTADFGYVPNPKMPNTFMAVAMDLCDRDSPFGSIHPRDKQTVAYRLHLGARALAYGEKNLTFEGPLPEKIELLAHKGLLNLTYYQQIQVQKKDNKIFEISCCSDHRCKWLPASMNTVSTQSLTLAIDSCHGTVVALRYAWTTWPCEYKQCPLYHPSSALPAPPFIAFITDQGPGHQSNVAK
# PME-1 inh: blocks human protein phosphatase methylesterase 1; Q9Y570; recombinant PME-1, FP-Rh probe fluorescence polarization; inhibition, % at 5.9 µM; actives 0.53% (n = 320,000); AID 2130;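 active = inhibition above the campaign mean of all compounds plus 3 SD, cut at about 26% in these data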;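 also: competitive labeling of PME-1 active site by serine hydrolase directed probe; 0% = PME-1 with DMSO and 100% = wells lacking PME-1 enzyme; inhibitors block probe labeling so polarization falls and inhibition rises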
# PRMT1 inh: blocks human protein arginine methyltransferase 1; inhibition, % at 2.79 µM; recombinant PRMT1, activity-based probe fluorescence polarization; AID 652257; actives 1.3% (n = 370,000); Q99873;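 active = inhibition above about 21% made by adding two undisclosed values, limit read from the data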
# TCR-CD3 inh: blocks the human TCR-CD3 interaction. inhibition, % at 9.4 µM. TAMRA-labeled TCR probe fluorescence, biochemical. actives 0.37% (n = 360,000); in the data active = inhibition above about 19%;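 also: recombinant mutant TCR 2C K166C tagged with TAMRA read by polarization; 0% = receptor in buffer alone and 100% = receptor with positive control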
# PAD4 inh: blocks human protein arginine deiminase 4 | recombinant PAD4, RCA probe fluorescence polarization | actives 0.41% (n = 330,000) | Q9UM07 | inhibition, % at 6.36 µM | AID 485272;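 active = percent inhibition above a cutoff equal to the mean of all tested compounds plus 3 SD, cut at about 15% in these data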;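 also: 0% = PAD4 with RCA probe and DMSO and 100% = probe without PAD4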
# SIAE inh conf: human SIAE inhibition, confirmation; inhibition, % at 9.66 µM; actives 13% (n = 2,300); AID 1117263; shares compounds with SIAE primary; SIAE FP-Rh activity-based probe, fluorescence polarization;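 active = mean inhibition of the replicates above the hit cutoff set in the primary screen, cut at about 17% in these data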;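 also: 0% = SIAE with DMSO and probe and 100% = probe without SIAE; inhibitors lower polarization as more probe stays unbound to SIAE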
# * = called active by the depositor; x = not tested or not shown.
SMILES,Fam108B inh,SIAE primary,PME-1 inh,PRMT1 inh,TCR-CD3 inh,PAD4 inh,SIAE inh conf
CCCCSc1nc(SCC(=O)NCc2ccco2)c2c3c(sc2n1)COC(C)(CC)C3 (centres undefined),-3,-7,-3,6,11,-1,x
CCCCn1c(SCC(=O)c2ccc(O)c(O)c2)nc2ccsc2c1=O,7,x,15,x,x,2,x
COc1ccc(Nc2cc(C)c3cc([N+](=O)[O-])ccc3n2)cc1,14,24*,18,-1,-5,-2,2
O=C(NN=Cc1c(O)ccc2ccccc12)c1ccncc1,x,5,x,-5,-4,x,x
CCN(C(=S)Nc1cccnc1)c1ccccc1,-4,-7,-4,7,-2,1,x
CCCCCCCCN1C(=O)[C@@H](CC(=O)NCCCN2CCCC2=O)C[C@@]2(C(=O)OC)C1=C[C@H](COCc1ccccc1)O[C@@H]2C,x,-1,x,2,x,x,x
O=C(CSc1ccc(-c2ccco2)nn1)NCc1ccc(F)cc1,1,2,11,9,6,-12,x
CCC(c1ccccc1)c1noc(CCN(CC)CC)n1 (centres undefined),x,20*,x,-2,-3,x,0
CN(C(=O)COC(=O)/C=C/c1ccc2ccccc2n1)C1CCS(=O)(=O)C1 (centres undefined),1,-3,1,-1,-5,2,x
COc1cc(C(=O)N/N=C/c2cn(Cc3ccccc3)c3ccccc23)ccc1O,x,25*,x,0,9,x,10
O=C(/C=C/c1ccccc1)NC(=S)Nc1ccccc1O,1,24*,25,4,10,6,-3
Cc1ccc(NC(=O)NNC(=O)c2cc3ccccc3cc2O)c(C)c1,3,22*,9,-1,14,-3,-4
COc1ccc(NS(=O)(=O)c2cc(NC(=O)c3ccc(=O)[nH]c3)ccc2N2CCCC2)cc1,18,23*,8,1,3,-3,2
CC(Sc1nc(N2CCCCC2)c2c(c1C#N)CCCC2)C(=O)O (centres undefined),7,22*,7,3,0,2,-1
Cc1ccc(-c2nc3ccccc3nc2Cl)cc1,0,12,2,1,-6,-3,x
CC(=O)Nc1c2c(nn1-c1cccc(Cl)c1)CS(=O)(=O)C2,2,18*,9,-2,2,-3,-5
CCOC(=O)CSc1nc2sc3c(c2c(=O)[nH]1)CC(C)(CC)OC3 (centres undefined),-3,14,-5,-1,3,1,x
O=C(NNC(=O)C1CCCCC1)c1ccco1,0,9,-7,-2,6,0,x
CCCN(CC1CC1)c1c2c(nc3ncnn13)CCCC2,x,4,x,0,x,x,x
CCn1cc(/C=C/C(=O)Nc2ccc(C)cc2Br)cn1,-2,-3,-11,-2,1,5,x
COc1ccccc1OCCSc1nc2ccccc2n1CC(N)=O,0,17*,2,-3,3,0,-2
NS(=O)(=O)c1ccc(NC(=O)CSc2ncnc3ccccc23)cc1,-2,0,-1,9,9,3,x
CC(=O)Oc1cc(C)c(Cl)c2c(OC(C)=O)cc(C(C)=O)c(O)c12,x,36*,x,24*,11,x,18*
CCOC(=O)C1=C(COC(=O)/C=C/c2ccccc2)NC(=O)NC1C (centres undefined),-4,0,0,1,5,-4,x
COC(=O)C1CN(Cc2ccccc2)CCS(=O)(=O)N1Cc1ccc(OC)cc1 (centres undefined),x,-6,x,-5,x,x,x
SMILES,Fam108B inh,SIAE primary,PME-1 inh,PRMT1 inh,TCR-CD3 inh,PAD4 inh,SIAE inh conf
O=C(O)c1ccc(NC2=C/C(=N/S(=O)(=O)c3ccccc3)c3ccccc3C2=O)cc1,x,9,x,6,8,x,x
O=C(Cc1ccccc1F)N1CCC(n2nnc3ncccc32)CC1,x,9,x,0,x,x,x
C[C@H]1CCCN1c1ccc2c(c1)O[C@@H]1CCN(C1)S2(=O)=O,x,5,x,5,x,x,x
CCN1CCN(C(=O)/C(=C/c2ccco2)NC(=O)c2ccccc2)CC1,-4,18*,2,2,10,-1,1
Cn1cc([N+](=O)[O-])c(C(=O)N/N=C/c2ccc([N+](=O)[O-])cc2)n1,0,-3,-2,-3,6,0,x
COc1cc(CNC(=O)c2cnccn2)cc(OC)c1,x,5,x,2,8,x,x
COC(=O)C1CN(Cc2cn(CCC3OCCO3)nn2)CCS(=O)(=O)N1Cc1ccc(C)cc1 (centres undefined),x,0,x,1,x,x,x
O=C(N/N=C\c1c(O)ccc2ccccc12)c1cncc(Br)c1,16,31*,18,-4,1,1,6
COc1cccc(/C=C/C(=O)OCC(=O)NCCNC(=O)COC(=O)/C=C/c2cccc(OC)c2)c1,x,-4,-3,2,0,0,x
CCOC(=O)c1c(C)sc2c1N(C(=O)CN(CC)CC)c1ccccc1S2,-4,17*,9,0,-10,-3,1
Cn1cc([N+](=O)[O-])c(C(=O)N/N=C/c2ccncc2)n1,2,17*,-4,-4,2,-6,3
NC(Cc1ccc(C(F)(F)F)cc1)c1csc(NC(=O)Nc2ccccc2Cc2ccccc2)n1 (centres undefined),x,17*,x,-1,-15,x,23*
Clc1cc(Cl)cc(CNC2CCC23CCC(c2ccccc2)CC3)c1 (centres undefined),x,2,x,-2,x,x,x
CN(C)c1ccc(NC(=O)NC2CCCCN(Cc3cccc(Cl)c3)C2=O)cc1 (centres undefined),x,-10,x,1,x,x,x
Cc1ccc(-n2c([S-])c(C(=O)Nc3ccc(OC(F)F)cc3)[n+]3ccc(C(=O)NCCO)cc23)cc1C,8,18*,3,3,-3,1,-7
CCc1ccc(CCNC(=O)OC2CCC23CCC(c2ccccc2)CC3)cc1 (centres undefined),x,-5,x,2,x,x,x
CCOC(=O)CN(C(=O)COc1nc(-c2ccccc2)cc(C)c1C#N)c1ccccc1,-5,1,-5,-4,6,0,x
Oc1ccc(N=Nc2nc(-c3ccccc3)c(-c3ccccc3)[nH]2)cc1,11,37*,16,-2,2,-13,-1
CC(C)n1nnnc1C1c2ccccc2OCC(=O)N1Cc1cccc(C(F)(F)F)c1 (centres undefined),x,-1,x,2,x,x,x
CCOC(=O)[C@]12CCCC3=C1N(CCC3)C(=O)[C@@H](CC(=O)NCCc1ccccc1OC)C2,x,3,x,-2,x,x,x
Oc1ccc(/C=N/Nc2ccc3ccccc3c2)c(O)c1,16,21*,17,9,0,-5,17
O=c1c2cc3cc(Cl)ccc3nc2ncn1Cc1ccc(Oc2ccccc2)cc1,x,3,x,-2,x,x,x
